According to the supplement of paper PMC10720658:
± gives the standard deviation of the averaged measurements.

test system: AEK1 (Tb927.3.2440); assay: percent reduction in TR-FRET probe signal relative to DMSO control; higher = stronger displacement of ATP-site probe (binding); conditions: 1 µM; incubation time 1 h

**Q.** With `CN([C@@H](Cc1ccc(OS(=O)(=O)c2cccc3cnccc23)cc1)C(=O)N1CCN(c2ccccc2)CC1)S(=O)(=O)c1cccc2cnccc12` as the molecule, how does the “percent reduction in TR-FRET probe signal” value (shortened to “percent reduction”) read?
**A.** 0.31 ± 8.8%

**Q.** How did the “percent reduction” value turn out when `CO[C@H]1C[C@@H]2CC[C@@H](C)[C@@](O)(O2)C(=O)C(=O)N2CCCC[C@H]2C(=O)O[C@H]([C@H](C)C[C@@H]2CC[C@H](n3cnnn3)[C@H](OC)C2)CC(=O)[C@H](C)/C=C(\C)[C@@H](O)[C@@H](OC)C(=O)[C@H](C)C[C@H](C)/C=C/C=C/C=C/1C` [Zotarolimus(ABT-578)] was run?
**A.** -16.6 ± 5%

**Q.** For `CS(=O)(=O)c1cccc(CNc2nc(Nc3ccc4c(c3)CCC(=O)N4)ncc2C(F)(F)F)c1`, which “percent reduction” value is on record?
**A.** 39.5 ± 13%

**Q.** `O=[N+]([O-])c1cnc(Sc2nnc(O)n2-c2ccc3c(c2)OCCO3)s1` was tested. Which “percent reduction” value did it give?
**A.** 0.0867 ± 3.4%

**Q.** How did the “percent reduction” value turn out when `CNC(=O)c1cc(Oc2ccc(NC(=O)Nc3ccc(Cl)c(C(F)(F)F)c3)cc2)ccn1` [Sorafenib] was run?
**A.** 17.5 ± 6.7%

**Q.** With `Nc1ncnc2c1c(-c1cccc(OCc3ccccc3)c1)cn2[C@H]1C[C@@H](CN2CCC2)C1` as the molecule, how does the “percent reduction” value read?
**A.** 0.997 ± 12%

**Q.** `Nc1nc(NCCNc2ncc(-n3ccnc3)c(-c3ccc(Cl)cc3Cl)n2)ccc1[N+](=O)[O-]` was tested. Which “percent reduction” value did it give?
**A.** 4.72 ± 12%

**Q.** How did the “percent reduction” value turn out when `CCO.N#CC(=C(\N)Sc1ccccc1N)/C(C#N)=C(/N)Sc1ccccc1N` was run?
**A.** 0.443 ± 7.1%

**Q.** `O=C(NOCC1CC1)c1ccc(F)c(F)c1Nc1ccc(I)cc1Cl` was tested. Which “percent reduction” value did it give?
**A.** 5.58 ± 12%

**Q.** `Cc1[nH]c2ccccc2c1C1=C(NCCc2ccc(F)cc2)C(=O)N(C)C1=O` was tested. Which “percent reduction” value did it give?
**A.** 8.32 ± 10%

**Q.** With `CNCc1ccc(-c2cc(-c3nc(-c4ccc(S(=O)(=O)C(C)C)cc4)cnc3N)on2)cc1` as the molecule, how does the “percent reduction” value read?
**A.** 0.147 ± 8.7%

**Q.** How did the “percent reduction” value turn out when `OCCn1cc(-c2cnc3nnn(Cc4ccc5ncccc5c4)c3n2)cn1` was run?
**A.** -2.19 ± 3.1%

**Q.** With `COc1nccc(-c2c(-c3ccc(F)cc3)ncn2[C@H]2CC[C@H](O)CC2)n1` as the molecule, how does the “percent reduction” value read?
**A.** -2.94 ± 9.9%

**Q.** For `CN1CCC(COc2cnc(-c3cccc(Cn4nc(-c5cccc(C#N)c5)ccc4=O)c3)nc2)CC1`, which “percent reduction” value is on record?
**A.** 6 ± 15%

**Q.** With `C[C@@H]1CCN(C(=O)CC#N)C[C@@H]1N(C)c1ncnc2[nH]ccc12.O=C(O)CC(O)(CC(=O)O)C(=O)O` as the molecule, how does the “percent reduction” value read?
**A.** -1.47 ± 8.1%

**Q.** `Cc1ccc(-c2nn(C(C)(C)C)c3ncnc(N)c23)cc1` was tested. Which “percent reduction” value did it give?
**A.** -1.9 ± 8.7%

**Q.** With `Oc1ccc2ccccc2c1SSc1c(O)ccc2ccccc12` as the molecule, how does the “percent reduction” value read?
**A.** -9.34 ± 9%

**Q.** How did the “percent reduction” value turn out when `FC(F)(F)c1ccc(/C=C/c2nc(COc3ccc(CCCCn4ccnn4)cc3)co2)cc1` [Mubritinib (TAK 165)] was run?
**A.** 0.627 ± 0.93%

**Q.** `CCCCOc1c(C(=O)c2c(F)cc(C)cc2F)cnc2[nH]ncc12` was tested. Which “percent reduction” value did it give?
**A.** 0.53 ± 8%

**Q.** How did the “percent reduction” value turn out when `O=C(Nc1ccc(OC(F)(F)F)cc1)c1sccc1NCc1ccnc2ccccc12` was run?
**A.** -8.08 ± 5.7%

**Q.** For `COc1ccc2c(Oc3ccc(NC(=O)c4c(C)n(CC(C)(C)O)n(-c5ccccc5)c4=O)nc3)ccnc2c1`, which “percent reduction” value is on record?
**A.** 0.253 ± 6.4%

**Q.** `CNC(=O)c1ccc(C)c(-n2c(C)cc(OCc3ccc(F)cc3F)c(Br)c2=O)c1` was tested. Which “percent reduction” value did it give?
**A.** -1.42 ± 7.4%

**Q.** Which “percent reduction” value does the source give for `N#C/C(=C(/N)Sc1ccc(N)cc1)c1ccccc1C(F)(F)F` here?
**A.** 2.78 ± 13%

**Q.** `CCc1ccc(/C=C2/SC(=S)NC2=O)cc1` was tested. Which “percent reduction” value did it give?
**A.** -1.24 ± 9.7%

**Q.** `Clc1ccc(C2(c3ccc(-c4cn[nH]c4)cc3)CCNCC2)cc1` was tested. Which “percent reduction” value did it give?
**A.** 27.3 ± 17%

**Q.** `Cc1[nH]c(/C=C2\C(=O)Nc3ccccc32)c(C)c1CCC(=O)O` [TSU-68 (SU6668, Orantinib)] was tested. Which “percent reduction” value did it give?
**A.** 1.55 ± 4%

**Q.** How did the “percent reduction” value turn out when `CC(C)CC(=O)Nc1n[nH]c2c1CN(C(=O)C1CCN(C)CC1)C2(C)C` was run?
**A.** -0.07 ± 7.6%

**Q.** `Cc1ccc(C(=O)Nc2ccc(CN3CCN(C)CC3)c(C(F)(F)F)c2)cc1C#Cc1cnc2[nH]ncc2c1` was tested. Which “percent reduction” value did it give?
**A.** 29.4 ± 11%

**Q.** `CC[C@@](C)(Nc1ccnc(-c2c[nH]c3ncccc23)n1)C(=O)NCC(F)(F)F` [Decernotinib (VX-509)] was tested. Which “percent reduction” value did it give?
**A.** -1.74 ± 4.4%

**Q.** With `NC1(C(=O)N[C@@H](CCO)c2ccc(Cl)cc2)CCN(c2ncnc3[nH]ccc23)CC1` as the molecule, how does the “percent reduction” value read?
**A.** 3.79 ± 1.4%

**Q.** Which “percent reduction” value does the source give for `COc1cc2nccc(Oc3ccc(NC(=O)NC4CC4)c(Cl)c3)c2cc1C(N)=O` [Lenvatinib (E7080)] here?
**A.** 1.41 ± 13%

**Q.** Which “percent reduction” value does the source give for `CS(=O)(=O)N1CCc2c(-c3cnc(N)nc3)nc(N3CCOCC3)nc21` here?
**A.** -5.47 ± 9.1%

**Q.** Which “percent reduction” value does the source give for `CNC(=O)c1nn(C)c2c1C(C)(C)Cc1cnc(Nc3ccc(N4CCN(C)CC4)cc3)nc1-2` here?
**A.** -3.55 ± 7.5%

**Q.** How did the “percent reduction” value turn out when `CCc1cncnc1N1CCN(Cc2nc3cc(C(F)(F)F)ccc3[nH]2)CC1` was run?
**A.** -7.37 ± 13%

**Q.** How did the “percent reduction” value turn out when `CCCNC(=O)c1cn2ncnc(Nc3cc(C(=O)NC4CC4)ccc3C)c2c1C` was run?
**A.** 10.5 ± 8.4%

**Q.** `Cl.Cl.c1cc(-c2cnn3cc(-c4ccc(OCCN5CCCCC5)cc4)cnc23)ccn1` [Dorsomorphin 2HCl] was tested. Which “percent reduction” value did it give?
**A.** -8.77 ± 4.9%

**Q.** How did the “percent reduction” value turn out when `CCc1cnn2c(NCc3ccc[n+]([O-])c3)cc(N3CCCC[C@H]3CCO)nc12` was run?
**A.** -4.69 ± 4.1%

**Q.** With `Cc1cc(F)c(Nc2ncnc3cc(OCc4ccccc4)ccc23)cc1O.Cl` as the molecule, how does the “percent reduction” value read?
**A.** 29.8 ± 17%
